Assay outcomes as filed in PubChem.
D2 PAM-1: human D2 receptor positive allosteric modulation; potentiation, % (no concentration beside the values); hit rate 0.23% among 360,000; DiscoveRx D2 beta-arrestin cells, luminescence, 90 min; 100% = 57 uM dopamine signal; P14416; AID 624464; in the data active = potentiation above about 50%; inconclusive = mostly about 30% to 49%
Target sequence (P14416 whole entry, looked up): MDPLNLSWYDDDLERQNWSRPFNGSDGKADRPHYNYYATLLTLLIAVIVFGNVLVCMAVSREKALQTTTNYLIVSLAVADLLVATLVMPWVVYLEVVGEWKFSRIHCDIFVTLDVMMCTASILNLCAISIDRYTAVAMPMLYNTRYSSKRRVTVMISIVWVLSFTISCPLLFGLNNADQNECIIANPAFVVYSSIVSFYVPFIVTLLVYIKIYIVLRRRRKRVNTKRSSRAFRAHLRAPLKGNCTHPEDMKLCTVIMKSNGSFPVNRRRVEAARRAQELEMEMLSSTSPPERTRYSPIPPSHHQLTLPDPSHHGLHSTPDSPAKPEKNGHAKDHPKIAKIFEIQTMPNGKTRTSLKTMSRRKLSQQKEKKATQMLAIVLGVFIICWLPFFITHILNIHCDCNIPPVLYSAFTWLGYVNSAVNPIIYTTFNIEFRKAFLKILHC
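D2 cells co-treated with compound plus 50 nM dopamine (EC20) for 90 min at 37 deg C to detect potentiation. Beta-arrestin recruitment was read as enzyme-fragment luminescence after 1 h at ambient temperature. Full response was set by 57 uM dopamine.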
D2 ag-1: agonists of human D2 dopamine receptor; P14416; HEK293 T-REx D2 cells, calcium flux agonist mode; activation, % at 2 µM; hit rate 0.53% among 340,000; AID 485358;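 active = activation over 3 SD above normal in the single-dose calcium agonist read, cut at about 30% in these data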; also: 0% is about no effect
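Tetracycline-induced HEK293 T-REx cells with force-coupled D2 receptor, plated overnight at 30 C, loaded with no-wash calcium dye. After a 10 s baseline, compound was pin-added and calcium flux read kinetically for 180 s; calcium rises flagged agonists.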
D2 ag-2: activates the human D2 dopamine receptor. P14416. DiscoveRx PathHunter D2 beta-arrestin, luminescence, 90 min; 100% = 57 uM dopamine signal. activation, % (no concentration beside the values). hit rate 0.084% among 360,000. AID 624465; in the data active = activation above about 40%; inconclusive = between about 15% and that limit
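Agonist mode: compounds alone added to overnight-plated D2 PathHunter cells for 90 min at 37 C, with 57 uM final dopamine (EC100) defining full response. Beta-arrestin recruitment detected by chemiluminescent reagent, read after 1 h at ambient temperature.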
D2 antagonist: antagonizes the human D2 dopamine receptor; P14416; HEK293 TREx D2 cells, calcium flux, dopamine EC80; inhibition, % at 10 µM; hit rate 2% among 340,000; AID 485344; in the data active = inhibition above about 30%; inactive = below that, where a call was filed; also: 0% is about no effect
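Read-out: kinetic calcium fluorescence (1 cycle/s) in inducible HEK293 T-REx D2 cells after an EC80 dopamine addition that followed 180 s compound preincubation. Loss of the dopamine response indicates antagonism.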
D2 PAM-2: positive allosteric modulators of human D2 dopamine receptor; P14416; HEK293 T-REx D2, calcium flux, EC20 dopamine potentiation; potentiation, % at 10 µM; hit rate 0.34% among 340,000;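 active = potentiation over 3 SD above the plate norm, cut at about 30% in these data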; also: 0% is about no effect
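Tetracycline-induced Hek293 Trex D2 cells, force-coupled to calcium, loaded with no-wash calcium dye. Compound added with 180 s kinetic read for agonism, then EC20 dopamine and a further 180 s read for potentiation.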
An asterisk follows results filed as active; ? = inconclusive; · = no result given. In the library only some 2.4% were active in any assay of this set; here they are far more common.

SMILES	D2 PAM-1	D2 ag-1	D2 ag-2	D2 antagonist	D2 PAM-2
Cc1ccc(C(=O)COC(=O)CCC(=O)Nc2ccc(Oc3cc(C)ccc3C(C)C)cc2)cc1	·	0	·	·	8
COc1ccccc1N1CCN(CCCCCCOc2ccc(F)cc2)CC1	-30	6	-1	81*	-48
CC(=O)Nc1ccc(N/C=C/C(=O)c2ccco2)cc1	2	0	-3	-9	-15
Cc1ccc(N2CCN(C(=O)c3cc(S(=O)(=O)N4CCCCC4)c[nH]3)CC2)c(C)c1	·	·	·	·	-4
C(=C\c1ccccc1)/C=N/N1CCN(Cc2ccccc2)CC1	-12	-1	-4	40*	0
Cc1ccc2[nH]c3nc(N/N=C/c4cccc(O)c4)nnc3c2c1	-2	0	-1	37*	-11
CCN(CC)CCCNC(=O)c1cc2c(=O)n(C)c3ccccc3c2n1C	-7	0	-2	-25	-15
COc1ccc(CCNC(=O)c2nc(-c3ccc(Cl)cc3)n3c2CCCCC3)c(OC)c1	·	-2	·	·	2
O=C(CCN1C(=O)S/C(=C\c2ccccc2)C1=O)N1CCCCC1	-6	0	-3	35*	7
COc1cccc(CNC(=O)C2CCN(Cc3cc4ccccc4n3Cc3ccc(C)cc3)CC2)c1	·	0	·	·	1
CCC1CN(C(=O)N2CCC(C(=O)NCCc3ccc(C)cc3)CC2)c2ccccc2O1 (stereo not given)	·	-1	·	·	3
O=C(O)C1CC(=O)n2c(nc3ccccc32)S1 (stereo not given)	8	0	-4	5	21
CCc1cc(C(=O)NCC(c2ccco2)N2CCCCC2)sc1C (stereo not given)	-36	0	-4	39*	-31
CCOc1ccc(NC(=O)Cn2nc(CC)n3c(cc4sccc43)c2=O)cc1	·	0	·	·	-2
O=C(C1CCN(c2nnc(-n3cccc3)s2)CC1)N1CCN(Cc2ccc3c(c2)OCO3)CC1	-4	71*	4	32*	-20
CSc1cccc(NC(=O)C2CCN(S(=O)(=O)c3cnc[nH]3)CC2)c1	-11	0	-1	-12	-6
c1ccc2c(c1)OC(CCCN1CCCCC1)c1ccccc1S2 (stereo not given)	-31	1	-5	87*	-28
CCn1nc(NC(=O)c2ccncc2)c2cc3ccc(C)cc3nc21	13	0	5	-7	5
Cc1cc(=O)[nH]c(SCC(=O)NCC2CCCO2)n1 (stereo not given)	-2	0	-5	34*	-10
CN(C(=S)Nc1cccnc1)c1ccc(O)cc1	64*	·	11	·	·
Cc1ccc(/C(N)=N/OC(=O)c2cccs2)cc1	77*	0	?	-32	0
Cc1ccc(NC(=O)NC(=O)N(C(C)C)S(=O)(=O)c2ccc(C)cc2)cc1	-8	7	8	44*	-10
CN(C)S(=O)(=O)c1ccc(C(=O)OCCc2ccccc2)cc1	0	1	-2	3	37*
C/C=C/C(=O)OCC(=O)Nc1cccc(Br)c1	-2	4	8	-5	-1
C=C(C)C(=O)Nc1cccc(C2=NOC3(C2)C[C@@H](C(N)=O)N(C(=O)c2cc([N+](=O)[O-])cc([N+](=O)[O-])c2)C3)c1 (stereo not given in full)	84*	0	12	-14	11
SMILES	D2 PAM-1	D2 ag-1	D2 ag-2	D2 antagonist	D2 PAM-2
CCOC(=O)COc1ccc(CC)cc1C(=O)c1ccn2nc(-c3ccccc3)cc2n1	·	0	·	·	1
Cc1nc2cc(-c3ccccc3)nn2c(C)c1CCC(=O)N1CCN(c2ccc(F)cc2)CC1	·	1	·	·	4
O=C1NC(=S)SC1=Cc1cccs1	-11	·	-7	·	·
c1ccc(-c2nnc3n2N=C(c2ccc4c(c2)OCO4)CS3)nc1	-23	-1	-3	-3	-12
N/C(Cc1ccc(Cl)cc1)=N\OC(=O)Cc1ccc([N+](=O)[O-])cc1	86*	-1	?	-5	2
CCN(CC)S(=O)(=O)c1cccc(C(=O)Nc2ccccc2C(=O)Nc2ccc(OC)cc2)c1	·	1	·	·	·
CC1CCC(NC(=O)COC(=O)CSc2ccc(C(N)=O)cc2[N+](=O)[O-])CC1 (stereo not given)	-10	0	7	9	-3
COc1cccc(N2CCN(Cc3ccsc3)CC2)c1	-18	18	0	48*	-23
CCCOc1ccc(-c2nonc2NC(=O)COc2ccc(C)cc2)cc1OCCC	·	1	·	·	-1
O=C1CCC(=O)N1CCC(c1ccc(F)cc1)c1ccco1 (stereo not given)	-17	2	-1	17	9
CCC(=O)N1CCc2cc(Br)cc(S(=O)(=O)N3CCCC(C(=O)N(C)c4ccc(Br)cc4)C3)c21 (stereo not given)	·	-1	·	·	11
CCOc1ccc(C(=O)Nc2cccc(C(=O)OCc3cc(=O)n4cc(C)sc4n3)c2)cc1	·	0	·	·	7
COc1cc2[nH]c(C(=O)Nc3ccc(F)cc3)cc2c(OC)c1OC	·	-1	·	89*	-20
COc1ccccc1N1CCN(CC(=O)c2c(C)n(C)c3ccccc23)CC1	-31	0	-1	24	-25
O=C(Nc1ccnn1C1CCN(C/C=C/c2ccccc2)CC1)c1ccccc1Cl	-14	83*	?	80*	-25
N/C(=N\OC(=O)c1ccco1)c1cccc([N+](=O)[O-])c1	81*	1	?	-5	-2
Cc1ccc(C2C3=C(CC(C)(C)CC3=O)Nc3n[nH]c(C)c32)cc1 (stereo not given)	-7	0	0	-33	13
COC(=O)c1cc(NC(=O)c2cccc(Cl)c2)c(=O)oc1/C=C/Nc1cc(C)cc(C)c1	·	41*	·	5	9
COc1ccccc1OCC(=O)Nc1c(C(=O)c2ccc(F)cc2)oc2ccccc12	·	0	·	·	8
Cc1ccc(CN2CCN(CC(=O)NC(C)CCc3ccccc3)C2=O)cc1 (stereo not given)	0	-1	-1	-21	30*
CCNC(=S)NC1CC2CCCC(C1)N2Cc1ccc(C)cc1 (stereo not given)	-76	1	-3	82*	-20
COC(=O)c1ccc(NC(=O)CN2C(=O)CC(c3ccccc3)Sc3ccccc32)cc1 (stereo not given)	·	0	·	·	22
O=C(Oc1ccc(-c2nnco2)cc1)N1CCCCC1	-9	1	-2	16	34*
N#Cc1cccc(NC(=O)Nc2cccs2)c1	-22	0	3	1	-1
COc1ccccc1N1CCN(CCCCNC(=O)c2ccc3ccccc3c2)CC1	·	·	·	75*	·
Cc1cc(C)n(-c2ccc(C(=O)OCC(=O)N(CC(C)C)C3CCS(=O)(=O)C3)cc2)n1 (stereo not given)	5	-1	-1	51*	-2
Fc1ccccc1CN1CCC(Cc2ccccc2)CC1	-9	-2	-4	4	-2
COc1ccc(N2CCN(S(=O)(=O)CCNC(=O)c3ccc(OC(C)C)cc3)CC2)cc1	·	0	·	·	9
